The results in this text go back to the supplement of paper PMC9492666.

Counter-ions that a name gives are not always drawn.
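Further: breast cancer cell viability read out with the CCK-8 kit after co-treatment of each compound with the ferroptosis inducer RSL3.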

The experiment has as its system HCC1937. Kind of experiment: relative cell viability, compound + RSL3, vs DMSO (fraction of DMSO control); higher = less growth inhibition. To be noted: 72 h.
As for `CN1CCN(c2ccc(/C=C(\C#N)c3ccccc3Br)cc2)CC1` [DG172 (dihydrochloride)] + COC(=O)c1ccc([C@H]2c3[nH]c4ccccc4c3C[C@H](C(=O)OC)N2C(=O)CCl)cc1 [RSL3], the relative cell viability amounted to 0.373.
The result for `COc1ccc(Nc2ccn(-c3ccccc3)n2)cc1` + COC(=O)c1ccc([C@H]2c3[nH]c4ccccc4c3C[C@H](C(=O)OC)N2C(=O)CCl)cc1 [RSL3] reads 0.425.
Consider `NC(N)=N/N=C/c1cccc(Cl)c1Cl` [Raphin1 acetate] + COC(=O)c1ccc([C@H]2c3[nH]c4ccccc4c3C[C@H](C(=O)OC)N2C(=O)CCl)cc1 [RSL3], for which the relative cell viability was found to be 0.38.
Turning to `C[C@@H]1O[C@@H](O[C@H]2[C@H](Oc3cc(O)c4c(c3)O[C@H](c3ccc(O)cc3)CC4=O)O[C@H](CO)[C@@H](O)[C@@H]2O)[C@H](O)[C@H](O)[C@H]1O` [Naringin] + COC(=O)c1ccc([C@H]2c3[nH]c4ccccc4c3C[C@H](C(=O)OC)N2C(=O)CCl)cc1 [RSL3], the relative cell viability worked out at 0.949.
Next, `COc1ccc(/C=C/c2cc(O)cc(O[C@@H]3O[C@H](CO)[C@@H](O)[C@H](O)[C@H]3O)c2)cc1` [Deoxyrhapontin] + COC(=O)c1ccc([C@H]2c3[nH]c4ccccc4c3C[C@H](C(=O)OC)N2C(=O)CCl)cc1 [RSL3]: 0.532; `CC(C)c1c(C(=O)Nc2ccccc2)c(-c2ccccc2)c(-c2ccc(F)cc2)n1CC[C@@H](O)C[C@@H](O)CC(=O)O` [Atorvastatin Calcium] + COC(=O)c1ccc([C@H]2c3[nH]c4ccccc4c3C[C@H](C(=O)OC)N2C(=O)CCl)cc1 [RSL3]: 0.571.
